Source: PubChem BioAssay
Shown are actives, neighbours in structure and some others; about 11% of the full set was active somewhere.
JMJD2A Tudor: qHTS Assay for Inhibitors of JMJD2A-Tudor Domain; 390,000 tested, 4.4% active; AlphaScreen JMJD2A-Tudor / H3K4me3 peptide binding; Potency, µM (titrated, usually from 114 µM), inactives show top-dose activity change, negative = inhibition, actives largely listed as inhibitors; AID 504339, 2011; note: % is set by controls: 0 for no effect and ±100 for the full control effect; nearly all actives have a fitted effect of over 50% in size
BAZ2B inh: qHTS Assay for Inhibitors of BAZ2B; Bromodomain adjacent to zinc finger domain protein 2B (Homo sapiens), Q9UIF8; AlphaScreen BAZ2B-H3K14Ac peptide displacement; Potency, µM (top dose mostly 114 µM), for the others: top-dose activity change, negative = inhibition, most hits filed as inhibitors; 360,000 tested, 4.4% active; AID 504333, 2011; note: % is set by controls: 0 for no effect and ±100 for the full control effect; nearly all actives have a fitted effect of over 60% in size
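In this displacement format the biotinylated H3(5-23) peptide acetylated at Lys14 serves as ligand at 50 nM, with BAZ2B at 50 nM in PBS pH 7.4 containing 0.01% Tween-20. Donor and acceptor beads are 10 ug/mL final.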
HP1b chromo inh: HTS for Inhibitors of HP1-beta Chromodomain Interactions with Methylated Histone Tails; Potency, µM (doses to about 114 µM), for the others: top-dose activity change, negative = inhibition, usual class: inhibitors; Chromobox protein homolog 1 (Homo sapiens), P83916; AlphaScreen HP1-beta / biotin-H3K9me3 peptide binding; 390,000 tested, 0.56% active; note: nearly all actives have a fitted effect of over 70% in size
Target sequence (P83916 whole entry, looked up): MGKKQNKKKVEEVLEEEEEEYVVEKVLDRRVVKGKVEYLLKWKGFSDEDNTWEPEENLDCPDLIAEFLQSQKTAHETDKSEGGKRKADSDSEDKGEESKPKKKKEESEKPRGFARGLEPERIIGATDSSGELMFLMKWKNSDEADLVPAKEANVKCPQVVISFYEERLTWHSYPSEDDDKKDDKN
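AlphaScreen: HP1-beta (50 nM) preformed 30 min with biotin-H3(1-18)K9me3 peptide (50 nM) in PBS pH 7.4, 0.01% Tween-20. Compound added for 30 min at RT, then streptavidin donor/nickel chelate acceptor beads (10 ug/mL) for 30 min.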
L3MBTL1 inh: qHTS Assay for the Inhibitors of L3MBTL1; Lethal(3)malignant brain tumor-like protein 1 (Homo sapiens), Q9Y468; Potency, µM (doses to about 57.1 µM), for the others: at the highest dose activity, negative = inhibition, actives largely listed as inhibitors; 230,000 tested, 0.66% active; AlphaScreen L3MBTL1–H3K9me1 peptide binding; note: % is set by controls: 0 for no effect and ±100 for the full control effect; nearly all actives have a fitted effect of over 60% in size
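AlphaScreen proximity signal between nickel-chelate acceptor and streptavidin donor beads (final 10 ug/mL) reports binding of 50 nM L3MBTL1 to 75 nM biotin-H3 K9me1 peptide; complex incubated with compounds 30 min at room temperature; cefsulodin titration as control.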
G9a block: qHTS Assay for Inhibitors of Histone Lysine Methyltransferase G9a | Histone-lysine N-methyltransferase EHMT2 (Homo sapiens), Q96KQ7 | Potency, µM (doses to about 102 µM), inactives show at the highest dose activity, negative = inhibition, usual class: inhibitors | 350,000 tested, 8.8% active | G9a H3K9 monomethylation, AlphaScreen, 2 h; note: % is set by controls: 0 for no effect and ±100 for the full control effect; nearly all actives have a fitted effect of over 75% in size
Target sequence (Q96KQ7 913-1193 limits assumed): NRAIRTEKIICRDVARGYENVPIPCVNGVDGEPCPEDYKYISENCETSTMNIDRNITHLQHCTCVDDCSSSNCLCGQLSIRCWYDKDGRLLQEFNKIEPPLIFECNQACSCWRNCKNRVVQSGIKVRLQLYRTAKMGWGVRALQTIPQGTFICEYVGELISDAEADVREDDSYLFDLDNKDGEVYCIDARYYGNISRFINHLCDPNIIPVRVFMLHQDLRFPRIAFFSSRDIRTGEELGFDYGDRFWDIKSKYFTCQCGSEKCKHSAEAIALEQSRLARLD
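G9a (20 nM) preincubated 15 min RT with compounds, then 500 nM biotinylated H3K9 peptide and 20 uM SAM added; 2 h RT reaction. Monomethyl-H3K9 product detected by AlphaScreen with anti-H3K9me1 antibody, streptavidin donor and anti-rabbit IgG acceptor beads.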
Numbers without * were called inactive; ? = inconclusive; nt = not tested or not shown; [ ] = dose if it differs, or a comment. Calls come from the whole dose curve; as a rule, active = well fitted inhibition curve with a large enough effect; inconclusive = small, poorly fitted or top-dose-only effect; inactive = no such curve, though single readings can be large or run the other way. Potency is the fitted concentration of half-maximal effect.

SMILES | JMJD2A Tudor | BAZ2B inh | HP1b chromo inh | L3MBTL1 inh | G9a block
COc1ccc(C2=Nc3nc(-c4ccccc4)cn3C(c3ccc(OC)cc3)C2)cc1 (stereo not given) | -17% | -2% | 40% | -5% | 22µM*
Cc1ccc(N2CC(C(=O)Nc3c(C)n(C)n(-c4ccccc4)c3=O)CC2=O)cc1 (stereo not given) | -4% | -31% | 33% | -11% | 3%
Cc1ccc(C)c(OCCC(=O)OCC(=O)N2CCN(S(=O)(=O)c3ccc(Cl)cc3)CC2)c1 | -10% | 2% | 47% | 3% | 8%
CN1C(=O)/C(=C/c2cc(C(C)(C)C)c(O)c(C(C)(C)C)c2)NC1=S | 0% | 0% | 42% | nt | 13µM*
CC(=O)c1c(C)[nH]c(C(=O)Nc2cccc(S(=O)(=O)N(C)C)c2)c1C | -22% | -34% | 34% | -5% | 1%
c1ccc(-c2cc3n(c2)CCc2ccccc2-3)cc1 | ? | -33% | -16% | -2% | 3.2µM*
N#Cc1nc(-c2ccc(Cl)cc2)oc1N1CCCCC1 | ? | 40µM* | -60% | -14% | ?
CCc1nnc(NC(=O)c2sc3nc4c(cc3c2N)CCCCCC4)s1 | -25% | -12% | -4% | ? | 45µM*
COc1ccc2c(c1OC)C(=O)N1c3ccccc3C(=O)N(Cc3ccco3)C21 (stereo not given) | -28% | nt | 39% | nt | nt
COc1ccc(CCNCC(O)Cn2c3ccccc3c3ccccc32)cc1OC (stereo not given) | -35% | ? | -6% | -4% | ?
COc1ccc(-c2nsc(SCC(=O)Nc3cc(C)on3)n2)cc1 | ? | 4% | ? | -12% | 3.5µM*
Cc1ccc(-n2c(O)c(C=Nc3ccccc3-c3n[nH]c(=S)[nH]c3=O)c3ccccc3c2=O)cc1C | 50µM* | 45µM* | -36% | -14% | ?
COc1ccc(C(=O)Nc2cc3c(cc2C(=O)O)OCCCO3)c(OC)c1 | -8% | 0% | 0% | nt | 18%[59 µM]
Cc1cccc(C(=O)Nc2cccc(C(=O)N3CCOCC3)c2)c1 | -8% | 2% | 22% | nt | 12%[59 µM]
CCN1CCN(c2oc(/C=C/c3cc(OC)c(OC)c(OC)c3)nc2C#N)CC1 | -6% | -4% | 37% | nt | -10%[59 µM]
COC(=O)[C@H]1[C@H]2C[C@@H]3c4[nH]c5cc(OC)ccc5c4CCN3C[C@H]2C[C@@H](OC(=O)c2ccc(N)cc2)[C@@H]1OC | ? | 40µM* | -15% | nt | ?
Cc1ccc(N2CCn3c2nc2c3c(=O)n(CCCc3ccccc3)c(=O)n2C)cc1C | 0% | -3% | 40% | nt | 0%[59 µM]
N#CCCN1CCN(C(=S)c2ccc(-c3cccc(Cl)c3)o2)CC1 | 35µM* | 35µM* | ? | -11% | 8.9µM*
O=C1/C(=C/c2cccc([N+](=O)[O-])c2)CCc2ccccc21 | ? | ? | -30% | -13% | ?
COc1ccccc1NC(=O)COC(=O)C1CC2CCCC(C1)C2=O (stereo not given) | -7% | nt | 35% | 11% | nt
CCOC(=O)c1cnc2c(C)c(Cl)ccc2c1Nc1ccc(N2CCOCC2)cc1 | ? | 10µM* | -27% | nt | 7.9µM*
O=C(O)c1cccc(N2C(=O)C3C4C=CC(C4=C(c4ccccc4)c4ccccc4)C3C2=O)c1 (stereo not given) | -2%[11.4 µM] | 56µM* | -25% | ? | 28µM*
COc1ccc(C)c2sc(N(Cc3cccnc3)C(=O)C3CCCCC3)nc12 | -28% | -6% | 31% | nt | -31%[59 µM]
O=C(CSc1nnc(-c2ccco2)o1)NC(=O)Cc1ccccc1 | -17% | 79µM* | 16% | nt | ?
CC[n+]1c(/C=C2\Sc3ccccc3N2C)ccc2cccc(C)c21 | -23%[57.1 µM] | 45µM* | ? | -8% | 25µM*
SMILES | JMJD2A Tudor | BAZ2B inh | HP1b chromo inh | L3MBTL1 inh | G9a block
CCN(CC)c1ccc(C2C3CCCCC3(O)CCN2C(=O)c2cccs2)cc1 (stereo not given) | ? | ? | -29% | ? | 50µM*
COc1cccc(CNC(=O)CSc2nnc(C)c3c(C)n(-c4ccccc4)nc23)c1OC | -10% | -18% | 38% | nt | -15%[59 µM]
Cc1ccnc2nc(C(=O)Nc3nc4ccccc4s3)nn12 | 16µM* | 0% | 15% | -1% | 5%[59 µM]
COc1ccc(NS(=O)(=O)c2ccc(NC(=O)N3CCCC3)cc2)cc1 | -3% | -3% | 4%[57 µM] | nt | -2%[59 µM]
O=C(CSc1nnc(-c2ccccc2)c(-c2ccccc2)n1)NC1CCCC1 | -35% | ? | 4% | nt | -49%[59 µM]
O=C(Cn1ncc2c3ccccc3n(Cc3ccc(Cl)cc3)c2c1=O)NCc1ccccn1 | -15% | -1% | 38% | nt | 37%[59 µM]
O=C1CCc2cc(S(=O)(=O)NCCc3ccccc3)cc3c2N1CC3 | -6% | -29% | 32% | -1% | 1%
C#CCOc1ccc(Cl)cc1/C=C1/C(=O)ON=C1C | 35µM* | ? | 15% | nt | 32µM*
CC(=O)C1=C(O)C(=O)N(Cc2ccccc2)C1c1cccs1 (stereo not given) | -21% | ? | -5% | -3% | 45µM*
O=C(COC(=O)Cc1ccc(S(=O)(=O)N2CCCCC2)s1)Nc1ccc2c(c1)OCO2 | -27% | nt | 3% | -6% | 22µM*
CCOC(=O)C1=C(N)OC2=C(C(=O)CC(C)(C)C2)C1c1ccco1 (stereo not given) | 56µM* | -19% | 10% | -7% | 22µM*
CO[C@@]1(NC(=O)C2SC(=C(C(N)=O)C(=O)O)S2)C(=O)N2C(C(=O)O)=C(CSc3nnnn3C)CS[C@@H]21 (stereo not given in full) | 25µM* | 50µM* | -2% | 7.9µM* | 16µM*
Nc1ccc(N2CCN(c3cccc(Cl)c3)CC2)cc1 | 45µM* | 35µM* | ? | -26% | 4µM*
COc1ccc2ccccc2c1CN1CCN(C(=O)c2ccco2)CC1 | -33% | ? | 1% | nt | -11%
COC(=O)c1ccc(NC(=O)CC2Nc3cc(C)c(C)cc3NC2=O)cc1 (stereo not given) | -11% | -2% | 6% | nt | -11%[59 µM]
COc1ccc(-c2n[nH]c(=S)n2Cc2ccco2)cc1 | 14µM* | -38% | 14% | nt | ?
CCOc1ccccc1NC(=O)c1cc2cc3cc(C)ccc3nc2s1 | -15% | 2% | 8%[57 µM] | nt | 9%[59 µM]
COc1ccccc1NC(=S)NCCc1ccccc1 | -6%[11.4 µM] | -6% | 12% | 5% | 49%[12.7 µM]
N#CCCNC(=O)CCN1CCCCC1 | -7% | -7% | 8% | nt | 56µM*
COc1ccc(COCC(O)CN2CCC(CN3C(=O)c4cccc5cccc(c45)C3=O)CC2)cc1OC (stereo not given) | -20% | -38% | 7% | -4% | 79µM*
CC(NCCCOc1cccc2ccccc12)c1ccccc1 (stereo not given) | 22µM* | ? | ? | -2% | 11µM*
COc1ccc(CN2CCN(c3cccc(C)c3C)CC2)cc1OC | 7% | 56µM* | 17% | nt | 11µM*
O=C(Nc1ccccc1Br)C1CC(=O)N(c2ccc3c(c2)OCCO3)C1 (stereo not given) | -16% | 6% | 10% | 10% | 79µM*
